# Inconclusive results are not listed. Active and inactive are the calls of the source. Calls come from the whole dose curve; as a rule, active = well fitted inhibition curve with a large enough effect in the repeat runs; inconclusive = weak or mixed curves, or effect the other way; inactive = no such curve, though single readings can be large or run the other way.
# Assay: qHTS assay to identify small molecule antagonists of the retinoic acid receptor (RAR) signaling pathway (AID 1159552; note: nearly all actives have a fitted effect of over 50% in size)
# Conditions: C3RL4 RARE luciferase reporter, retinol-stimulated, 6 h; series mostly up to 92.4 µM; activity, negative = inhibition: at the top concentration
# From the text: National Center for Advancing Translational Sciences [NCATS]
# NIH Chemical Genomics Center [NCGC]
# U.S. Environmental Protection Agency [EPA]
# National Institutes of Environmental Health Sciences [NIEHS]
# National Toxicology Program [NTP]
# U.S. Food and Drug Administration [FDA]
# All-trans Retinoic acid (atRA) is the potent natural metabolite of retinol and plays an important role in normal embryonic development and maintenance of cellular phenotype in adult animals. atRA is the activating ligand for the retinoic acid receptors (RARs) which form heterodimers with retinoid X receptors (RXRs) on the retinoic acid response element (RARE). Through activation of the RAR/RXRs nuclear receptors, atRA regulates the transcription of a large number of protein-coding genes and regulatory RNAs. Intracellular levels of atRA are controlled by the retinol signaling pathway (RSP) that regulates the biosynthesis and catabolism of atRA to maintain physiological levels. Chemicals that interfere with the RSP can cause abnormal intracellular levels of atRA and therefore are potential developmental toxicants. To assess compounds for the potential adverse effect on embryonic development through interfering with retinol signaling, a cell-based RARE luciferase reporter gene assay was used. C3RL4 cell line (OARSA/CFSAN/FDA, Laurel, MD) was used to screen Tox21 10K compound library for identifying inhibitors of the RSP.
# Tox21 Assay Protocol Summary:
# C3RL4 cells were seeded at 1,000/well in 4 uL of assay medium into white solid 1,536-well tissue culture plates (Greiner Bio-One North America Inc. Monroe, NC) using a Multidrop Combi (Thermo Scientific, Waltham, MA) dispenser. After incubation at 37 C and 5% CO2 for an overnight, 23 nL of compounds dissolved in DMSO, positive control or DMSO only were transferred by a Pintool station (Kalypsys, San Diego, CA). One ul of 1 uM (final concentration) of Retinol was added right after the compound addition by using a Flying Reagent Dispenser (FRD) (Aurora Discovery, San Diego, CA). After 6 hr incubation at 37 C and 5% CO2, 5 uL of Amplite Luciferase reagent (AAT Bioquest Inc. Sunnyvale, CA) was added to each assay plate using an FRD. Luminescence was quantified on a ViewLux plate reader (PerkinElmer, Waltham, MA) after 30 min incubation at room temperature.
# % is set by controls: 0 for no effect and ±100 for the full control effect; potency is the fitted concentration of half-maximal effect.
SMILES,"activity, negative = inhibition",Potency
CC(C)[N+](=O)[O-],54.4% (inactive),
CCN(CC)C(C)C(=O)c1ccccc1 (stereo not given),6.81% [at 42.5 µM] (inactive),
COP(=S)(OC)Oc1c(Cl)cc(C)cc1Cl,-5.2% (inactive),
COC(=O)C(C)Oc1ccc(Oc2ccc(Cl)cc2Cl)cc1 (stereo not given),11.2% (inactive),
CNNC,1.92% (inactive),
C#CCN1C(=O)COc2cc(F)c(N3C(=O)C4=C(CCCC4)C3=O)cc21,-0.988% (inactive),
O=C1OC(=O)C2C1C1(Cl)C(Cl)=C(Cl)C2(Cl)C1(Cl)Cl (stereo not given),60.1% (inactive),
Cc1cc(C)nc(Nc2ccccc2)n1,42.4% (inactive),
BrCCCCCCBr,-12% (inactive),
Cc1nnc2n1-c1sc(CCC(=O)N3CCOCC3)cc1C(c1ccccc1Cl)=NC2,-19.1% [at 42.5 µM] (inactive),
C(CCOCC1CO1)COCC1CO1 (stereo not given),44.9% (inactive),
CN(N=O)C(N)=O,49.8% (inactive),
COC(=O)c1c(C(F)F)nc(C(F)(F)F)c(C2=NCCS2)c1CC(C)C,-3.08% (inactive),
CCOP(=S)(OCC)SCSc1ccc(Cl)cc1,11.2% (inactive),
CC(C)CP(=S)(S)CC(C)C,79.4% (inactive),
CCN(CC)c1nc(C)cc(OP(=S)(OC)OC)n1,-0.491% (inactive),
CCOP(=S)(Oc1cnc(C(C)(C)C)nc1)OC(C)C (stereo not given),-3.56% (inactive),
C=CC1CC=CCC1 (stereo not given),25.1% (inactive),
c1cc2c(c(N3CCNCC3)c1)OCCO2,10.6% [at 42.5 µM] (inactive),
CCOC(=O)C1(c2ccccc2)CCN(CCc2ccc(N)cc2)CC1,-16.7% [at 42.5 µM] (inactive),

SMILES,"activity, negative = inhibition",Potency
COC(=O)c1ccccc1S(=O)(=O)NC(=O)N(C)c1nc(C)nc(OC)n1,-6.79% (inactive),
O=[N+]([O-])c1ccc(CBr)cc1,-6.51% (inactive),
O=C(Nc1ccccc1)c1ccccc1I,24.7% (inactive),
N#CC(CCc1ccc(Cl)cc1)(Cn1cncn1)c1ccccc1 (stereo not given),,61.1 µM (active)
N#Cc1ccncc1,13.6% (inactive),
O=C1CN2CCOC2(c2ccccc2Cl)c2cc(Cl)ccc2N1 (stereo not given),-4.48% [at 42.5 µM] (inactive),
Cc1ncc(CNC(=O)N(CCCl)N=O)c(N)n1,-0.334% [at 42.5 µM] (inactive),
O=c1oc2ccccc2c(O)c1C1CCCc2ccccc21 (stereo not given),12.4% (inactive),
O=C1OC(CCN2CCCCC2)OC1(c1ccccc1)c1ccccc1 (stereo not given),,26.6 µM (active)
CCC#N,7.33% (inactive),
O=C(Oc1ccc(Br)cc1)N1CCN2CCC1CC2,16% (inactive),
CC1COC2(c3ccccc3Cl)c3cc(Cl)ccc3NC(=O)CN12 (stereo not given),,29.8 µM (active)
O=[N+]([O-])c1cccc2cccnc12,-17.3% (inactive),
O=C1c2ccccc2C(=O)c2ccccc21,14.2% [at 19 µM] (inactive),
Clc1ccccc1N1CCNCC1,-7.89% [at 42.5 µM] (inactive),
CC1CCCCC1NC(=O)Nc1ccccc1 (stereo not given),103% (inactive),
CSc1ccc(C(=O)C(C)(C)N2CCOCC2)cc1,-14.6% (inactive),
CNC(=O)Oc1ccc(N(C)C)c(C)c1,9.17% (inactive),
ClC(Cl)Br,5.79% (inactive),
C#C[C@]1(O)C=C[C@H]2[C@@H]3CCC4=CC(=O)CC[C@@H]4[C@H]3CC[C@@]21CC,,11.9 µM (active)

# From PubChem BioAssay (Tox21)
